Screening data: PubChem, National Center for Advancing Translational Sciences (NCATS)
Sfp PPTase inh: blocks B. subtilis Sfp PPTase activity; Potency, µM, for the others: largest response in the series, negative = inhibition, actives largely listed as inhibitors; hit rate 3.5% among 310,000; AID 1490; Q9F4F7; Biochemical Sfp PPTase activity, qHTS;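 also: the enzyme is Sfp with the accession as filed and its product quenches rhodamine fluorescence; 0% = enzyme reaction without inhibitor and -100% = no enzyme wells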
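Sfp 15 nM + cpd, 15 min RT; start w/ rhodamine-CoA 5 uM, BHQ-2-YbbR 12.5 uM (final); 50 mM Hepes pH 7.6, 10 mM MgCl2, 0.01% NP-40, 0.01% BSA; read 525/598 nm at 0 and 30 min.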
BAZ2B inh: BAZ2B (human) inhibition; Q9UIF8; AlphaScreen BAZ2B-H3K14Ac peptide displacement; Potency, µM (series often up to 114 µM), inactives show top-dose activity change, negative = inhibition, actives largely listed as inhibitors; hit rate 4.4% among 360,000; AID 504333; also: % is scaled to controls: 0 for no effect and ±100 for the full control effect; nearly all actives have a fitted effect of over 60% in size
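BAZ2B 50 nM plus b-H3(5-23)K14Ac 50 nM, PBS pH 7.4/0.01% Tween-20, 30 min RT; compound added (max 110 uM), 30 min RT; streptavidin donor/Ni-chelate acceptor beads 10 ug/mL final, 20 min dark; AlphaScreen read.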
JMJD2A Tudor: blocks the human JMJD2A Tudor domain. AID 504339. Potency, µM (series often up to 114 µM), without a hit: at the top dose activity change, negative = inhibition, actives largely listed as inhibitors. AlphaScreen JMJD2A-Tudor / H3K4me3 peptide binding. hit rate 4.4% among 390,000; also: % is scaled to controls: 0 for no effect and ±100 for the full control effect; nearly all actives have a fitted effect of over 50% in size
HP1b binding inh: inhibitors of HP1-beta chromodomain binding to methylated histone tails. P83916. AlphaScreen HP1-beta / biotin-H3K9me3 peptide binding. Potency, µM (doses to about 114 µM), for the others: at the top dose activity change, negative = inhibition, most hits filed as inhibitors. hit rate 0.56% among 390,000. AID 540317; also: nearly all actives have a fitted effect of over 70% in size
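Compound inhibition of the preformed complex between 50 nM HP1-beta and 50 nM biotinylated H3K9me3 peptide was read by AlphaScreen. Buffer was PBS pH 7.4 with 0.01% Tween-20. Incubations ran 30 min at room temperature, with 10 ug/mL donor/acceptor beads.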
ALOX12 inh: inhibitors of human 12S-lipoxygenase ALOX12; P18054; purified 12hLO, xylenol orange hydroperoxide absorbance; Potency, µM (highest dose often 108 µM), inactives show at the highest dose activity change, negative = inhibition, actives largely listed as inhibitors; hit rate 1.1% among 580,000; AID 1671190; also: % is scaled to controls: 0 for no effect and ±100 for the full control effect
Target sequence (P18054 whole entry, looked up): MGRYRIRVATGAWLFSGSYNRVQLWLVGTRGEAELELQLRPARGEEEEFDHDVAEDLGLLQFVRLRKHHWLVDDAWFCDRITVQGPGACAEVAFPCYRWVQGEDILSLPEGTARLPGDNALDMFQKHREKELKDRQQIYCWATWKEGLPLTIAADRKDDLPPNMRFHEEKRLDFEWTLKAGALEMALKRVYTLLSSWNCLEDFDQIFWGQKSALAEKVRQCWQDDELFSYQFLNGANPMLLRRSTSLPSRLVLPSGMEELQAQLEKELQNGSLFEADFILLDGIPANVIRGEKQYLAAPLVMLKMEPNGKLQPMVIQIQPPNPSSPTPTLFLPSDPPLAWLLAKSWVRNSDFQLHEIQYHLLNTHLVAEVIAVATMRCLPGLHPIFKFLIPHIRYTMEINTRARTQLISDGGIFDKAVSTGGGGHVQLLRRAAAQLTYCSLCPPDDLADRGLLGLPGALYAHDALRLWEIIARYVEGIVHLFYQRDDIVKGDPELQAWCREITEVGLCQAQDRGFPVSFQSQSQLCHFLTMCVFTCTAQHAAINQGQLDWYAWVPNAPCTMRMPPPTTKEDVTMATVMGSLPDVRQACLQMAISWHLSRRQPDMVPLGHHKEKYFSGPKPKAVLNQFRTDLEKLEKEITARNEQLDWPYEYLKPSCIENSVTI
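Hydroperoxide product was detected by ferrous iron/xylenol orange as the 573 to 405 nm absorbance ratio. Arachidonic acid at 40 uM (final) was turned over for 30 min at room temperature by 150 nM human 12hLO, pH 7.0 Hepes buffer, after 15 min compound preincubation.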
G9a block: blocks human histone lysine methyltransferase G9a | Q96KQ7 | G9a H3K9 monomethylation, AlphaScreen, 2 h | Potency, µM (highest dose often 102 µM), inactives show top-dose activity, negative = inhibition, usual class: inhibitors | hit rate 8.8% among 350,000 | AID 504332; also: % is scaled to controls: 0 for no effect and ±100 for the full control effect; nearly all actives have a fitted effect of over 75% in size
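G9a (20 nM) preincubated 15 min RT with compounds, then 500 nM biotinylated H3K9 peptide and 20 uM SAM added; 2 h RT reaction. Monomethyl-H3K9 product detected by AlphaScreen with anti-H3K9me1 antibody, streptavidin donor and anti-rabbit IgG acceptor beads.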
Active calls of the source: *; ? = inconclusive; . = no result shown; ! = a repeat was not active; [ ] = dose if it differs, or a comment. A selection: hits, their analogues and other compounds. The true share with any hit is near 8.7%. Calls follow the shape of the dose curve; as a rule, active = well fitted curve in the direction sought with a large enough effect; inconclusive = small, poorly fitted or top-dose-only effect, or another doubt; inactive = no such curve, though single readings can be large; an effect the other way counts as inactive or inconclusive. Potency is read from the fitted curve at half-maximal effect.

SMILES	Sfp PPTase inh	BAZ2B inh	JMJD2A Tudor	HP1b binding inh	ALOX12 inh	G9a block
O=C1/C(=C/c2ccc(O)c(O)c2)Oc2cc(O)ccc21	?	56.2µM*	-29.9%	-4.4%	11.2µM*	?
Cn1nnnc1SCCNC(=O)C1CCC(=O)N(CCc2cccc(F)c2)C1 (centres undefined)	13.3%	4.3%	10.9%	29.0%	1.1%	0.159µM*
CN1CCN(CCNC(=O)c2sc3ncccc3c2-n2cccc2)CC1	.	.	.	.	-16.4%	.
O=C1C2CC=C(Cl)CC2C(=O)N1CC1Cc2ccccc2CO1 (centres undefined)	-17.1%	-35.0%	-10.0%	29.7%	.	50.1µM*
N#Cc1ccc2c(c1)N(CCCN1CCC(O)CC1)c1ccccc1S2	10.0%	.	.	.	?	-11.9%[2.33 µM]
O=S(=O)(c1ccc(Cl)cc1)c1nc(-c2ccccc2F)oc1NCCCN1CCOCC1	-14.1%	?	?	-16.0%	0.0%	79.4µM*
CCOc1ccc2nc(SCC3CC3(Cl)Cl)[nH]c2c1 (centres undefined)	8.9%	-19.1%	2.8%	30.7%	?	44.7µM*
CCOC(=O)c1c(C)oc2c1c1c(c3ccccc32)OCN(Cc2ccccn2)C1	?	44.7µM*	?	-8.0%	?	12.3%[0.501 µM]
CCN1C=C(Cc2ccc(OC)cc2)C2=C(C1)C(c1ccc(OC)cc1)C(C#N)=C(N)O2 (centres undefined)	-21.8%	44.7µM*	?	-28.9%	17.8µM*	?
OCC(O)COc1cccc2ccccc12 (centres undefined)	-8.6%	.	.	.	-12.1%	15.2%[59 µM]
COc1ccc(C(=O)C(OC(=O)CNC(=O)c2ccco2)c2ccccc2)cc1 (centres undefined)	79.4µM*	-37.8%[57.1 µM]	-16.2%	8.3%	?	50.1µM*
C=CCn1c(SCC(=O)N2CCOCC2)nc2sc(C)c(C)c2c1=O	21.0%	-0.6%	-3.5%	-7.8%	-6.5%	-10.6%
Cc1cc(C(=O)c2ccc(C(C)(C)C)cc2)c(NC(=O)CCl)s1	-4.7%	-31.8%	?	-11.4%	-24.7%	31.6µM*
COc1ccc(C2=NS(=O)(=O)N(C)C(C(=O)Nc3ccc(C)cc3)=C2)cc1	2.6%	?	-20.4%	-3.2%	-8.8%	?
COc1cc(OC)c(NC2=CC(=O)C(=O)c3ccccc32)cc1Cl	-6.0%	?	?	?	?	39.8µM*
Cc1cc(C)cc(-n2nnnc2SCCCn2c(=O)c3c(ncn3C)n(C)c2=O)c1	.	.	.	.	18.9%	.
Cc1ccc(-c2nc(NCCCN(C)C)c3ccccc3n2)cc1	.	.	.	.	-24.1%	.
Cc1ccc(S(=O)(=O)NNC(=O)c2ccc(F)cc2)cc1	3.5%	-8.8%	-3.1%	18.4%	?	.
CN1/C(=C\C(=O)CSc2cccc[n+]2[O-])C(C)(C)c2ccccc21	15.8µM*	-4.7%	-3.2%	34.6%	-23.6%	10µM*
CC(C)(C)C1CC=C2C(C#N)=C(N)C(C#N)(C#N)C(c3cccs3)C2C1 (centres undefined)	-12.5%	?	.	.	.	50.1µM*
O=C(Nc1ccc(Br)cn1)c1coc(=O)c(Br)c1	3.3%	?	-6.6%	12.6%	-28.7%	50.1µM*
CCCCC(CC(O)COCCC)C(=O)NN (centres undefined)	21.8%	-1.9%	0.0%	35.5%	4.6%	-2.7%
Cc1cc(C)c(C(=O)/C=C/c2ccco2)c(=O)[nH]1	8.91µM*	?	-22.0%	-0.3%	-20.8%	.
Cn1nccc1C(=O)N1CCC(c2noc(-c3ccccc3)n2)C1 (centres undefined)	.	.	.	.	9.4%	.
Cc1ccc(S(=O)(=O)NNC(=O)c2ccccc2O)cc1	4.0%	0.8%	3.16µM*	4.4%	-17.1%	-8.5%[59 µM]
CCc1cccc(CC)c1NC(=S)NCCc1c(C)[nH]c2ccccc12	13.9%	31.6µM*	44.7µM*	-16.4%	?	44.7µM*
COc1cccc(OC)c1C(=O)N1CCN(Cc2ccncc2)CC1	10µM*	20µM*	8.91µM*	?	?	?
CN(C1CCOCC1)C1CCN(C(=O)c2ccccn2)CC1	.	.	.	.	-8.7%	.
